Among all 360,000 compounds or so, about 11,000 (3.1%) were called active. Roughly 2% stayed inconclusive and do not appear here. The list comes from a sample in which actives are over-represented; it also holds similar structures and randomly drawn compounds. Unmarked numbers belong to inactive results. Rule as the data show it: active = fluorescence intensity above about 16000; inconclusive = no clear call, values can overlap the other calls; inactive = below that.
assay: compound fluorescence in toxin protease inhibitor counterscreen, primary screen, artefact control for toxin protease inhibitor project, biochemical, multiplex microsphere, HTS (AID 624483); conditions: compound autofluorescence counterscreen, microsphere flow cytometry; stronger effect = higher value

| SMILES | fluorescence intensity |
| --- | --- |
| C(=N/N1CCN(c2ccccc2)CC1)/c1cccs1 | 23100 (active) |
| O=C(Nc1ccc(S(=O)(=O)N2CCc3ccccc3C2)cc1)c1ccccc1 | 22600 (active) |
| COc1ccccc1NC(=O)C1=C(C)Nc2nnnn2C1c1cccc(Br)c1 (centres undefined) | 20400 (active) |
| COc1cccc(-c2nc3ccc(N4CCN(C)CC4)cc3[nH]2)c1 | 3340 |
| COc1cccc(-c2nc3nc(C)cc(C)n3c2NC2CCCCC2)c1 | 7480 |
| CC1(C(=O)OCC(=O)Nc2ncc(Cl)cc2Cl)CC1(Cl)Cl (centres undefined) | 4330 |
| CCOc1cc2[nH]c(=S)n(Cc3ccc(C(=O)N4CCN(C)CC4)cc3)c(=O)c2cc1OCC | 5670 |
| Cc1ccccc1CCN(CC(=O)NC1CCCCC1)C(=O)c1csnn1 | 4280 |
| COc1cccc(NC(=O)CN(C)C(=O)Cc2ccc(Cl)cc2Cl)c1 | 3890 |
| CC(=O)Nc1ccc(S(=O)(=O)N2CCN(CCCOc3cc(C)ccc3C)CC2)cc1 | 11400 |
| O=C(/C=C/[C@H]1O[C@@H](n2cnc3c(NC(=O)c4ccccc4)ncnc32)[C@H](O)[C@@H]1O)NCc1ccccc1 | 6020 |
| O=S(=O)(N1CCOCC1)N1CCN(c2ccccc2F)CC1 | 6290 |
| COc1ccc(CNC(=O)C2CC(c3ccc(C(F)(F)F)cc3)=NO2)cc1 (centres undefined) | 4040 |
| Cc1ccc(S(=O)(=O)N2CCN(C(=O)Cc3sc(C)nc3-c3ccc(F)cc3)CC2)c(C)c1 | 5210 |
| CCOC(=O)C1CCN(c2ncnc3c2c(-c2ccccc2)cn3-c2ccc(C)cc2)CC1 | 3930 |
| CC(=O)NC1CCN(CC(=O)Nc2nccs2)CC1 | 3460 |
| CC(C)NC(=O)C1(C)CCCCCN1C(=O)c1ccc(-c2ccccc2)cc1 (centres undefined) | 3730 |
| COc1ccc(-c2nnn(Cc3nc(N)nc(N4CCCCC4)n3)n2)cc1 | 4610 |
| c1ccc(-c2ccnc3nc(-n4cccc4)nn23)cc1 | 16400 (active) |
| COc1ccc(S(=O)(=O)N2CCC(C(=O)N3CCOCC3)CC2)cc1OC | 8730 |

| SMILES | fluorescence intensity |
| --- | --- |
| CCSc1nc(=S)n(CC)c(C)c1C(C)=O | 19400 (active) |
| Brc1ccc(C2=CC(c3ccco3)n3ncnc3N2)cc1 (centres undefined) | 9350 |
| CN(CC(O)COc1ccc(S(=O)(=O)N2CCOCC2)cc1Cl)C1CCCCC1 (centres undefined) | 4510 |
| COC(=O)c1c(C)[nH]c(C(=O)NCCc2ccc(S(N)(=O)=O)cc2)c1C | 3790 |
| O=C(Nc1cccnc1)c1noc2c1CCCCC2 | 24400 (active) |
| CCOC(=O)CSc1ccccn1 | 2150 |
| CCc1c(C)nc2ncnn2c1N1CCC(C(=O)NCc2ccc3c(c2)OCO3)CC1 | 20900 (active) |
| CCc1nc2c(OCC(=O)C(C)(C)C)cccn2c1N(C)C(=O)c1ccccc1F | 3600 |
| Nc1c(NCCc2ccccc2)c2ccccc2oc1=O | 3190 |
| CCCCCCCCN1C(=O)[C@H](CC(=O)NCc2cccc3ccccc23)C[C@@]2(C(=O)OC)CCCCC=C12 | 4630 |
| CCCc1nc2oc3c(=O)[nH]cnc3c2c2c1COC(C)(C)C2 | 3850 |
| CCn1c2ccccc2c2cc(NC(=S)N3CCOCC3)ccc21 | 2580 |
| CCc1nc2nc(C)c(NS(=O)(=O)c3ccc4c(c3)CCCC4)c(=O)n2[nH]1 | 4030 |
| COc1ccccc1CNS(=O)(=O)c1ccc(C)cc1 | 3200 |
| Cc1cc2c(c(=O)n1Cc1ccco1)C(c1ccccc1)C(C#N)=C(N)O2 (centres undefined) | 23400 (active) |
| CCCCc1nnc(NC(=O)CSc2nc(C)cc(=O)[nH]2)s1 | 22200 (active) |
| COc1ccccc1Cc1c(-c2ccc(Cl)cc2)nc2c3ccccc3ccn12 | 6870 |
| Cc1ccccc1-c1csc(C(O)c2cccc(Cl)c2)n1 (centres undefined) | 3550 |
| O=S1(=O)CC(NCc2ccccc2)C(Nc2ccc(Cl)cc2)C1 (centres undefined) | 3670 |
| COc1ccc(Nc2ccc3ccccc3c2)cc1 | 3980 |

| SMILES | fluorescence intensity |
| --- | --- |
| O=C(c1cc(-c2ccc(Cl)cc2)on1)N1CCN(c2ccccc2)CC1 | 4120 |
| COc1cccc(CNC(=O)C2CC(=O)N(C3CCCCCCC3)C2)c1 (centres undefined) | 5720 |
| COc1ccc(CCn2c(O)c(C=NCCCn3ccnc3)c(=O)[nH]c2=O)cc1OC | 22700 (active) |
| OC(c1ccccc1)c1nc(-c2cnc3ccccc3c2)cs1 (centres undefined) | 3830 |
| Cc1ccc(S(=O)(=O)NC(C)C(=O)Nc2ccccc2C(=O)N2CCCC2)cc1 (centres undefined) | 3260 |
| CCOC(=O)c1c(CN(C)C)n(-c2ccccc2)c2cc(Br)c(O)cc12 | 5060 |
| CC1CC(C)CN(CCCNC(=O)c2csc3c2CCCCC3)C1 (centres undefined) | 5260 |
| O=C(Nc1cccc2c1CCCC2)c1ccc(F)cc1 | 4040 |
| CCOc1ccc(NC(=O)CN(C)C(=O)Cc2sc(C)nc2-c2ccc(F)cc2)cc1OCC | 8360 |
| Cn1c(=O)c(=O)n(C)c2cc(S(=O)(=O)NCCN3CCN(c4ccccc4F)CC3)ccc21 | 5840 |
| CCCOc1ccccc1C1CC(=O)Nc2cc3c(cc21)OCO3 (centres undefined) | 3540 |
| CCOC(=O)c1cnc(-n2nc(C)cc2C)nc1NNc1cc(C)nc(-c2ccccc2)n1 | 7400 |
| CCCCCc1c(-c2cccc(Br)c2)ncn1CCc1ccccc1OC | 5900 |
| Cn1c(SCC(=O)C(C)(C)C)nnc1-c1ccccn1 | 9760 |
| Cc1ccnc(SCCn2c(Br)nc3c2c(=O)[nH]c(=O)n3C)n1 | 2110 |
| O=C(O)CN(Cc1ccco1)S(=O)(=O)c1ccccc1 | 3010 |
| Cc1ccc(-n2nc3cc(Cl)c(NC(=O)c4ccco4)cc3n2)cc1 | 20600 (active) |
| Cc1cc(N2C(=O)c3ccc(C(=O)NCc4ccccc4)cc3C2=O)no1 | 17400 (active) |
| CCCCC[C@H](C)N1C[C@@H](COCc2ccccc2)Oc2cc(N3CC[C@@H](N(C)C)C3)ccc2S1(=O)=O | 5700 |
